# Laboratory results published in PubChem BioAssay.
# Activity calls are given as the source filed them. Unless noted, the rule behind the calls is not given here.
# Assays:
# [1] = system: Wnt5a (protein binding on small-molecule microarray); experiment: small molecules binding Wnt5a protein – biophysical, small-molecule microarray, 635/667 nm fluorescence, primary screen (AID 1142); settings: 635 nm fluorescence, higher = more signal;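 note: fluorescence read at 667 nm with signal to noise per printed feature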
# [2] = ATP-based viability of Huh7 replicon cells – cell-based, CellTiter-Glo luminescence, basal, 48 h, cytotoxicity control for HCV replication inhibitor project, primary screen (AID 1143); settings: higher = more signal, called active from +8 up or from −8 down;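 note: Huh7 hepatoma cells carrying a hepatitis C replication reporter with no stimulus; test concentration not given here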
# [3] = Pseudomonas biofilm growth suppression – PAO1 strain, BacTiter-Glo luminescence, LB-PBS, primary screen (AID 1144); settings: P. aeruginosa PAO1 biofilm, 12 h, higher = more signal
# [4] = basal CRE-LacZ reporter activity in PC12 – cell-based, unstimulated, primary screen (AID 1145); settings: no forskolin, luminescence, 4.5 h, higher = more signal, called active from +8 up or from −8 down
# [5] = forskolin-driven CRE-LacZ activity in PC12 – cell-based, CRE-LacZ reporter, forskolin-stimulated, primary screen (AID 1146); settings: luminescence, 4.5 h, higher = more signal, called active from +8 up or from −8 down;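 note: PC12 cells with 6xCRE LacZ reporter stimulated by forskolin 10 µM; beta-galactosidase reporter signal reflecting CREB driven transcription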
# [6] = target: Streptavidin (Streptomyces avidinii) (UniProt P22629); experiment: compounds binding control protein streptavidin – biophysical, small-molecule microarray, 635/667 nm fluorescence, artefact control for SMM compound annotation, primary screen (AID 1147); settings: higher = more signal;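 note: signal reflects streptavidin binding to arrayed compounds as a control protein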
# Streptavidin (Streptomyces avidinii), sequence (P22629 whole entry, looked up): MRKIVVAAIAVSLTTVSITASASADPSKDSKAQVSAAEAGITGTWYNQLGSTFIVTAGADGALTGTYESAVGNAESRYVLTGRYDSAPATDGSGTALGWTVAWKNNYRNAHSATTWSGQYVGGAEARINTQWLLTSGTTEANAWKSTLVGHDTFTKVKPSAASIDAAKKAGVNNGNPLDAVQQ
# [7] = probe aInhba binding on compound microarray – biochemical, small-molecule microarray, 635/667 nm fluorescence, primary screen (AID 1148); settings: higher = more signal;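 note: score merges 667nm spot fluorescence with signal-to-noise for antibody binding to printed compounds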
# Torsin-1A (Homo sapiens) [8] = target: Torsin-1A (Homo sapiens) (UniProt O14656); experiment: TOR1A wild-type binding on microarray – cell lysate, small-molecule microarray, lysate, 635/667 nm, primary screen (AID 1149); settings: COS7 hTOR1A-WT lysate, 635 nm fluorescence, higher = more signal
# Torsin-1A (Homo sapiens), sequence (O14656 whole entry, looked up): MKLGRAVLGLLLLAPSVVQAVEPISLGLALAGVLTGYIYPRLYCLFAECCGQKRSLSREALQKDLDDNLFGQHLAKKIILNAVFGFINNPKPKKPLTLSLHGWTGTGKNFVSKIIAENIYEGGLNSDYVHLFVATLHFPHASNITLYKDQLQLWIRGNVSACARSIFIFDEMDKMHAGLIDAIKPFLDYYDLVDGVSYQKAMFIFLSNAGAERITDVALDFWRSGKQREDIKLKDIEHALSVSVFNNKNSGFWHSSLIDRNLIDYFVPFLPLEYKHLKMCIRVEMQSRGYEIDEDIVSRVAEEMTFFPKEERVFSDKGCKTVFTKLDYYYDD
# Torsin-1A (Homo sapiens) [9] = target: Torsin-1A (Homo sapiens) (UniProt O14656); experiment: torsin A mutant lysate binding on microarrays – cell lysate, small-molecule microarray, COS7 lysate, 635/667 nm fluorescence, primary screen (AID 1150); settings: COS7 hTOR1A mutant lysate, 635 nm fluorescence, higher = more signal;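 note: score pools 667 nm emission and signal to noise measuring lysate protein binding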
# [10] = system: Sonic hedgehog protein (Shh); experiment: Sonic hedgehog microarray binding compounds – biochemical, small-molecule microarray, 635/667 nm fluorescence, primary screen (AID 1151); settings: 635 nm fluorescence, higher = more signal;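 note: Shh protein binding to compounds spotted on small-molecule microarray slides; score combines spot fluorescence intensity with signal-to-noise across triplicate slides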
# [11] = optical density shifts of acrAB sulA E. coli – strain DRC41, OD650, 48 h, E. coli filamentation inducer project, primary screen (AID 1152); settings: higher = more signal, called active from +8 up or from −8 down;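 note: E. coli MC1000 strain DRC41 lacking acrAB efflux pump and sulA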
# [12] = probe aLefty1 binding on compound microarray – biochemical, small-molecule microarray, 635/667 nm fluorescence, primary screen (AID 1153); settings: higher = more signal;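 note: score merges spot fluorescence with signal-to-noise ratio from the scanned slide images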
# [13] = plasmodial surface anion channel blockers, osmotic lysis – cell-based, P. falciparum Indochina, OD700, 1 h, primary screen (AID 1154); settings: P. falciparum Indochina infected RBC osmotic lysis, higher = more signal, called active from +8 up or from −8 down
# [14] = plasmodial surface anion channel blockers, osmotic lysis – cell-based, P. falciparum Indochina, OD700, 2 h, primary screen (AID 1155);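 note: lysis reports solute entry through the parasite surface anion channel PSAC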; settings: P. falciparum Indochina infected erythrocytes, higher = more signal, called active from +8 up or from −8 down
# [15] = changes in parasitized red cell lysis, either direction – P. falciparum Indochina, OD700, 3 h, PSAC antagonist project, primary screen (AID 1156); settings: P. falciparum-infected erythrocytes, osmotic lysis, higher = more signal, called active from +8 up or from −8 down
# [16] = plasmodial surface anion channel blockers, osmotic lysis – cell-based, P. falciparum Indochina, OD700, 18 h, primary screen (AID 1157); settings: P. falciparum Indochina infected erythrocytes, osmotic lysis OD700, 18 h; higher = more signal, called active from +8 up or from −8 down
# [17] = S6 kinase pathway phospho-S6 level changes – cell-based, A549, cytoblot, luminescence, serum-stimulated, primary screen (AID 1158); settings: 5 h, higher = more signal;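 note: serum-stimulated A549 lung adenocarcinoma cells; signal is phosphorylated S6 detected by cytoblot immunostaining with HRP secondary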
# [18] = target: NADPH oxidase 2 (Homo sapiens) (UniProt P04839); experiment: compounds shifting NOX2 Amplex Red fluorescence – cell-based, HEK293-NOX2, PMA-stimulated, NOX inhibitor project, primary screen (AID 1159); settings: 45 min, higher = more signal, called active from +8 up or from −8 down; note: test concentration not given here
# NADPH oxidase 2 (Homo sapiens), sequence (P04839 whole entry, looked up): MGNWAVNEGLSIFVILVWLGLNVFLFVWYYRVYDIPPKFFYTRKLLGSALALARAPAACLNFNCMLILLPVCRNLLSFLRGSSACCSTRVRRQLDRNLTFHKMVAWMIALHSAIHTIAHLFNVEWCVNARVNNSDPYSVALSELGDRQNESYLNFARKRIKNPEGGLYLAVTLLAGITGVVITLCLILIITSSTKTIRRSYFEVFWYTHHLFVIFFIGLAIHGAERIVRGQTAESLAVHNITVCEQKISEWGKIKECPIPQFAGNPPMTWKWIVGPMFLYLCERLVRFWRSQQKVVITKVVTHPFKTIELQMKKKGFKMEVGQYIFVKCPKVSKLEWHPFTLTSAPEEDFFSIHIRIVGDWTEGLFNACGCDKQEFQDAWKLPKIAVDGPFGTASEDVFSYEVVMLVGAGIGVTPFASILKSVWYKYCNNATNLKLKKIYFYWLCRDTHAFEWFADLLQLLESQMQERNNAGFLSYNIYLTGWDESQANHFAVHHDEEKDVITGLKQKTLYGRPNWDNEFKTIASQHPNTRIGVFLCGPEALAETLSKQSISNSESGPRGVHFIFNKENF
# [19] = target: NADPH oxidase 4 (Homo sapiens) (UniProt Q9NPH5); experiment: compounds shifting NOX4 Amplex Red fluorescence – cell-based, HEK293-NOX4, tetracycline-induced, NOX inhibitor project, primary screen (AID 1160); settings: HEK293-NOX4, Amplex Red H2O2 fluorescence, 45 min; higher = more signal, called active from +8 up or from −8 down
# NADPH oxidase 4 (Homo sapiens), sequence (Q9NPH5 whole entry, looked up): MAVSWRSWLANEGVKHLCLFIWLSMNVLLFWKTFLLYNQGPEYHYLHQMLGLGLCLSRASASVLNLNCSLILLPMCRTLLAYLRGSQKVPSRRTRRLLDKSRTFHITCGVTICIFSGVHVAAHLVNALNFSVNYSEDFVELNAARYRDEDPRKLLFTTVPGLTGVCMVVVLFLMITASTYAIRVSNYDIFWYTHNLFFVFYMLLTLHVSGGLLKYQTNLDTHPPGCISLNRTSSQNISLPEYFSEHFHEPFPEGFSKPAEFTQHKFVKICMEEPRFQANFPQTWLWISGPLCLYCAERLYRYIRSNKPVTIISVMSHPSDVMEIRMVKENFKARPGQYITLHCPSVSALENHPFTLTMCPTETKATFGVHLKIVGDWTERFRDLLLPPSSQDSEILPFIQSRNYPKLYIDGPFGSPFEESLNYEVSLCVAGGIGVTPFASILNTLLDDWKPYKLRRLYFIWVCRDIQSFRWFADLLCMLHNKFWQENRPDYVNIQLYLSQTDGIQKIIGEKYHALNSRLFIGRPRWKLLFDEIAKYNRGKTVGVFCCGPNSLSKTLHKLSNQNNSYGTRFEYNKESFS
# [20] = target: NADPH oxidase 5 (Homo sapiens) (UniProt Q96PH1); experiment: compounds shifting NOX5 Amplex Red fluorescence – cell-based, HEK293-NOX5, NOX inhibitor project, primary screen (AID 1161); settings: HEK293-NOX5, ionomycin, 45 min, higher = more signal
# NADPH oxidase 5 (Homo sapiens), sequence (Q96PH1 whole entry, looked up): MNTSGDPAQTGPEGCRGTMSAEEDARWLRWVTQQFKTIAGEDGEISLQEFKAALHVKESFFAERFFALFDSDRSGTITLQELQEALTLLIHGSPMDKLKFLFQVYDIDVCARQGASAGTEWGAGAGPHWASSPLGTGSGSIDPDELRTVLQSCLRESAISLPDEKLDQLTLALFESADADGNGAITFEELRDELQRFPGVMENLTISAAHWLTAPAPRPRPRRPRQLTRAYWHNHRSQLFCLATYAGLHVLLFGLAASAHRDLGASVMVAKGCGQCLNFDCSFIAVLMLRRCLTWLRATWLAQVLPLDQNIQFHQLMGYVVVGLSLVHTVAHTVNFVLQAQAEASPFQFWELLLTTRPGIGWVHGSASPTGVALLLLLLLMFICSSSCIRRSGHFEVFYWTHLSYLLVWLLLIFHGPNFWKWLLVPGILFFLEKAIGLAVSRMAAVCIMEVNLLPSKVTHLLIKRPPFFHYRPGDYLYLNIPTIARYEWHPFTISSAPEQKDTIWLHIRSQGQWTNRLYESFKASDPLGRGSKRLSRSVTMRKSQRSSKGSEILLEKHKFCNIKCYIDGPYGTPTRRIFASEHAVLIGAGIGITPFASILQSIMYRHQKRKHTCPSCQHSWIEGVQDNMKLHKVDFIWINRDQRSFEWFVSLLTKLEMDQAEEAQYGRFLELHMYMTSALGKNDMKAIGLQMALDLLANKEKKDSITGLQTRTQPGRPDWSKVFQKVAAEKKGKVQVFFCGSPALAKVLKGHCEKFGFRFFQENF
Compound,composite z-score [1],z-score [2],z-score [3],z-score [4],z-score [5],composite z-score [6],composite z-score [7],composite z-score (Torsin-1A (Homo sapiens) [8]),composite z-score (Torsin-1A (Homo sapiens) [9]),composite z-score [10],z-score [11],composite z-score [12],z-score [13],z-score [14],z-score [15],z-score [16],z-score [17],z-score [18],z-score [19],z-score [20]
Cc1ccccc1C(O)C1C=CC2C(=O)N(C)C(=O)C2N1Nc1ccc([N+](=O)[O-])cc1[N+](=O)[O-] (stereo not given),0.483,-0.157 (inactive),0.262 (inactive),0.443 (inactive),0.57 (inactive),1.04,0.138,-0.0091,0.94,-0.457,-1.68 (inactive),0.591,4.34 (inactive),1.7 (inactive),1.06 (inactive),0.95 (inactive),-1.32,-0.824 (inactive),-1.23 (inactive),0.487
CC(C)CN1C(=O)[C@@]2(Cc3ccccc31)c1ccccc1C(=O)N(Cc1ccccc1)[C@H]2c1ccc(CO)cc1,-0.631,0.174 (inactive),-0.221 (inactive),-0.295 (inactive),0.378 (inactive),-0.64,-0.102,-0.971,-0.359,-1.05,-0.731 (inactive),-0.702,0.0889 (inactive),-0.719 (inactive),0.27 (inactive),0.157 (inactive),0.148,0.439 (inactive),-0.348 (inactive),-0.498
CC(C)CNC(=O)[C@@]1(C)c2ccccc2C(=O)N(Cc2ccccc2)[C@H]1c1ccc(CO)cc1,-0.368,0.0572 (inactive),0.789 (inactive),0.531 (inactive),0.172 (inactive),-1.18,-0.331,-1.5,-0.742,-1.02,-0.743 (inactive),-0.16,3.11 (inactive),0.122 (inactive),0.709 (inactive),0.0589 (inactive),0.11,-0.912 (inactive),0.0265 (inactive),-1.13
COc1ccc(C#Cc2ccc3c(c2)[C@]2(C(=O)N3)[C@H](C(N)=O)[C@H]3C(=O)O[C@H](c4ccccc4)[C@H](c4ccccc4)N3[C@@H]2c2ccc(O)cc2)cc1,0.138,-4.69 (inactive),-0.755 (inactive),-0.465 (inactive),-0.332 (inactive),0.214,-0.128,0.369,1.03,0.794,-0.203 (inactive),-0.131,3.46 (inactive),1.63 (inactive),0.0128 (inactive),1.23 (inactive),0.0535,0.945 (inactive),0.346 (inactive),-1.04
[N-]=[N+]=NCc1ccccc1C[C@]1(C(=O)NCCN2CCOCC2)COC(c2ccc(OCCCO)cc2)=N1,0.315,-2.41 (inactive),-0.0639 (inactive),2.64 (inactive),-0.664 (inactive),0.837,0.161,0.969,0.645,-0.204,0.581 (inactive),0.265,23.9 (active),10.2 (active),3.35 (inactive),2.09 (inactive),0.132,-0.379 (inactive),0.846 (inactive),0.109
C=C[C@H](C)[C@H](OC(=O)Nc1ccc(SC)cc1)c1ccc(O)c2ccccc12,0.081,-4.25 (inactive),-0.0275 (inactive),0.0172 (inactive),4.5 (inactive),-0.635,-0.154,-0.252,-0.0104,0.73,-1.61 (inactive),-1.01,28.9 (active),10.2 (active),2.13 (inactive),0.867 (inactive),0.451,-5.46 (inactive),-0.825 (inactive),1.76
O=C1N(CCS(=O)(=O)c2ccccc2)c2ccccc2[C@H]2OC(c3ccc(OCCCO)cc3)=N[C@@]12CCS(=O)(=O)c1ccccc1,1.52,-1.61 (inactive),1 (inactive),3.35 (inactive),-0.168 (inactive),0.842,1.08,0.766,1.03,1.66,0.401 (inactive),0.582,28.2 (active),26.3 (active),3.35 (inactive),4.36 (inactive),-0.357,1.76 (inactive),0.492 (inactive),1.46
COc1ccc([Si](C)(C)[C@H]2[C@H](CCn3cc(CCO)nn3)O[C@@]3(C(=O)N(Cc4cccc(N5C(=O)c6cccc7cccc5c67)c4)c4ccccc43)[C@@H]2C)cc1,0.16,-7.3 (inactive),-1.11 (inactive),11 (active),-1.3 (inactive),0.99,-0.018,1.33,1.22,1.37,0.652 (inactive),0.466,5.3 (inactive),2.43 (inactive),1.32 (inactive),1.36 (inactive),0.615,0.782 (inactive),1.74 (inactive),2.97
O=c1c2ccc(Br)cc2nc(-c2ccccc2)n1Cc1cccc(O)c1,0.153,-0.913 (inactive),0.32 (inactive),0.272 (inactive),-1.17 (inactive),0.669,0.229,1.45,1.88,0.332,0.421 (inactive),0.748,15.7 (active),3.45 (inactive),0.386 (inactive),1.73 (inactive),-0.404,-1.84 (inactive),-1.05 (inactive),-1.99
CCOC(=O)C[C@H]1[C@H](OC(=O)Cc2ccc3c(c2)OCO3)[C@@H](NC(=O)c2ccccc2)c2cc(OCCCO)ccc2N1C(=O)c1ccccc1,-0.0373,-0.363 (inactive),-0.669 (inactive),0.512 (inactive),0.484 (inactive),0.243,-0.128,0.0229,0.403,0.85,1.7 (inactive),-0.103,1.05 (inactive),0.396 (inactive),-0.707 (inactive),-0.281 (inactive),0.149,0.366 (inactive),0.759 (inactive),0.322
C=CCN1C(=O)[C@@]2(O[C@@H](CCO)[C@H]([Si](C)(C)c3ccc(OC)cc3)[C@H]2C)c2cc(NC(=O)[C@H](C)O)ccc21,0.442,-5.04 (inactive),-0.856 (inactive),17.4 (active),-0.213 (inactive),0.0832,-0.0695,0.923,1.01,1.46,0.301 (inactive),-0.0879,23 (active),6.92 (inactive),0.903 (inactive),1.62 (inactive),0.29,-0.54 (inactive),0.552 (inactive),-0.335
COc1ccc([Si](C)(C)[C@@H]2[C@@H](CCO)O[C@]3(C(=O)N(Cc4ccccc4)c4ccc(N5C(=O)COc6ccccc65)cc43)[C@H]2C)cc1,0.0063,-6.38 (inactive),-0.617 (inactive),-0.636 (inactive),0.0638 (inactive),0.104,-0.0832,-0.0843,-0.309,0.693,2.1 (inactive),-0.435,3.28 (inactive),2.11 (inactive),0.364 (inactive),1.78 (inactive),0.631,0.883 (inactive),1.33 (inactive),1.42
CCCCC=C[C@@H](NC(=O)CCc1ccccc1)c1ccccc1,0.317,-1.98 (inactive),0.175 (inactive),-0.951 (inactive),-0.0104 (inactive),1.64,0.128,0.677,0.701,0.0847,-2.27 (inactive),0.396,1.36 (inactive),0.592 (inactive),-0.985 (inactive),1.28 (inactive),-0.0113,-0.753 (inactive),-0.487 (inactive),0.736
[N-]=[N+]=NCc1ccccc1C[C@@]1(C(=O)NCCN2CCOCC2)N=C(c2ccc(OCCCO)cc2)O[C@@H]1c1ccccc1CN=[N+]=[N-],0.784,-2.99 (inactive),0.497 (inactive),-0.641 (inactive),-0.781 (inactive),0.697,0.196,-0.0348,0.472,0.619,0.648 (inactive),0.565,26.4 (active),13.7 (active),1.2 (inactive),2.26 (inactive),-0.213,0.528 (inactive),0.116 (inactive),2.24
CCOC(=O)C[C@H]1[C@H](OC(=O)c2ccccc2-c2ccccc2)[C@@H](NC(=O)c2ccccc2)c2cc(OCCCO)ccc2N1C(=O)Cc1ccc(OC)cc1,-0.105,0.0692 (inactive),-0.228 (inactive),1.58 (inactive),0.0006 (inactive),0.621,-0.154,-0.193,0.0375,0.0772,-0.81 (inactive),-0.193,2.01 (inactive),0.318 (inactive),-0.338 (inactive),0.109 (inactive),0.0269,0.639 (inactive),1.22 (inactive),0.327
CN(C)C(=O)[C@]1(Cc2ccccc2N=[N+]=[N-])N=C(c2ccc(OCCCO)cc2)O[C@@H]1c1ccccc1CN=[N+]=[N-],0.556,-4.87 (inactive),-1.57 (inactive),1.57 (inactive),0.367 (inactive),1.27,0.282,0.683,0.84,0.307,0.367 (inactive),0.81,29.4 (active),20 (active),3.02 (inactive),2.16 (inactive),0.915,-2.57 (inactive),-0.305 (inactive),-1.93
CN1C(=O)C2C=CC(C(O)c3cccc4ccccc34)N(NC(=O)OC(C)(C)C)C2C1=O (stereo not given),0.611,0.227 (inactive),0.489 (inactive),1 (inactive),0.6 (inactive),1.51,0.723,0.104,1.41,-0.271,-0.622 (inactive),0.966,1.15 (inactive),0.564 (inactive),0.0094 (inactive),0.877 (inactive),-1.22,-0.492 (inactive),-3.85 (inactive),0.409
